These compounds were tested on Wnt5a (protein binding on small-molecule microarray) (assay: small molecules binding Wnt5a protein – biophysical, small-molecule microarray, 635/667 nm fluorescence, primary screen (AID 1142;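 further: fluorescence read at 667 nm with signal to noise per printed feature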)). Settings: 635 nm fluorescence, higher = more signal.

Compound | composite z-score
CCOC(=O)[C@H]1C/C=C/C[C@H](C(=O)OCC)C(=O)O[C@H]2[C@@H](OC)O[C@H](CO)[C@@H](OC(=O)c3c(OC)cccc3OC)[C@@H]2OC1=O | 0.172
CCC(CC)C(O)C1C=CC2C(=O)NC(=O)C2N1Nc1ccc(Cl)cc1Cl (stereo not given) | 0.0146
CCOC(=O)C[C@H]1[C@H](OC(=O)c2ccc(C(=O)c3ccccc3)cc2)[C@@H](NC(=O)c2ccc3ccccc3c2)c2cc(OCCCO)ccc2N1C(=O)Cc1ccc(OC)cc1 | -0.354
COC(=O)[C@@]1(CCC(=O)OC(C)(C)C)N=C(c2ccc(OCCCO)cc2)O[C@H]1c1ccccc1N=[N+]=[N-] | 0.174
COC(=O)[C@@]1(Cc2ccc(OC)cc2)[C@H]2c3cc(C(=O)N(C)C)n(Cc4ccccn4)c3C[C@H]2CN1C(=O)c1ccccc1 | 0.164
CCCC[C@@H]1C[C@H]1[C@@H](NC(=O)c1ccccc1)c1ccc(C(=O)OC)cc1 | 0.106
CCCCCCc1nc(-c2ccc(OC)nc2)cc2c1[Si](C(C)C)(C(C)C)O[C@H]2c1ccccc1 | 0.323
COC(=O)C(CC#Cc1ccc2c(c1)[C@]1(C(=O)N2)[C@H](C(=O)Nc2nc3ccccc3s2)[C@H]2C(=O)O[C@H](c3ccccc3)[C@H](c3ccccc3)N2[C@@H]1c1ccccc1OCCO)C(=O)OC | 0.573
CN(C)C(=O)[C@@]1(CCS(=O)(=O)c2ccccc2)COC(c2ccc(OCCCO)cc2)=N1 | 0.623
COc1ccc(C#Cc2ccc3c(c2)[C@]2(C(=O)N3)[C@H](C(=O)Nc3nc4ccccc4s3)[C@H]3C(=O)O[C@H](c4ccccc4)[C@H](c4ccccc4)N3[C@@H]2c2ccc(O)cc2)cc1 | 0.823
C=C(CC1([C@@H](NP(=O)(c2ccccc2)c2ccccc2)[C@H]2C[C@@H]2CCCC)CC1)c1ccccc1 | 0.542
C=CCN1C(=O)[C@@]2(CC=C)N=C(c3ccc(OCCCO)cc3)O[C@H]2c2ccccc21 | 1.39
CCCC[C@@H]1C[C@H]1[C@@H](NC(=O)c1ccco1)c1ccc(-c2ccccc2)cc1 | -0.0076
C=C(C)[C@@H]1CC=C(C(O)C2C=CC3C(=O)N(C)C(=O)C3N2Nc2ccccc2)CC1 (stereo not given in full) | 0.297
O=C1C2C=CC(C(O)Cc3ccccc3)N(n3cnnc3)C2C(=O)N1Cc1ccccc1 (stereo not given) | 0.0769
C=C(COC)/C(=C/C[C@@H](OC(C)=O)c1ccc(OCCO)cc1)c1cnc2ccccc2c1 | 0.837
COCCOC(=O)N1C(=O)[C@@]2(c3cc(C#CCNC(N)=O)ccc31)[C@H](C(=O)N1CCN(c3ncccn3)CC1)[C@H]1C(=O)O[C@H](c3ccccc3)[C@H](c3ccccc3)N1[C@@H]2c1ccc(OCCO)cc1 | 0.344
C=CCOC(=O)[C@@H]1[C@H]2C(=O)O[C@H](c3ccccc3)[C@H](c3ccccc3)N2[C@H](c2ccc(OCCOC(=O)[C@@H]3C[C@@H]4C(=O)NCC(=O)N4[C@@H]3c3ccc(O)cc3)cc2)[C@@]12C(=O)Nc1ccc(I)cc12 | 0.828
CC#CC(=O)Oc1ccccc1C=CC(=O)OCC | -0.0407
CCCC[C@@H]1C[C@H]1[C@@H](NC(=O)c1ccco1)c1ccccc1C(F)(F)F | 0.667

Source: PubChem BioAssay
